PubChem BioAssay
Calls of active or inactive are those of the source.

Columns and labels:
[1] = system: PRMT1 (protein arginine N-methyltransferase 1); assay: small molecules binding arginine methyltransferase PRMT1 – biochemical, small-molecule microarray, 635 nm fluorescence, primary screen (AID 1088); details: higher = more signal;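 note: binding of Prmt1 protein to compounds spotted on small-molecule microarray slides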
[2] = growth effects on S. cerevisiae YJM789 – YJM789 clinical isolate, OD600, 24 h, basal, primary screen (AID 1089); details: higher = more signal, called active from +8 up or from −8 down;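 note: growth of clinical yeast isolate S. cerevisiae YJM 789 seeded 1000 cells per well; test concentration not given here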
[3] = S. pombe growth modifiers, basal conditions – strain 972, OD600, 24 h, no modulator, primary screen (AID 1090);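 note: basal condition with compound alone and no growth modifier present; test concentration not given here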; details: S. pombe 972 growth, higher = more signal, called active from +8 up or from −8 down
[4] = budding yeast growth modifiers under rapamycin – strain BY4716, OD600, 96 h, primary screen (AID 1091); note: test concentration not given here; details: S. cerevisiae BY4716 + rapamycin, higher = more signal, called active from +8 up or from −8 down
[5] = target: Torsin-1A-interacting protein 2 (Homo sapiens) (UniProt Q8NFQ8); assay: small molecules binding lysate-expressed LULL1 – cell lysate, human LULL1 lysate, 635/667 nm fluorescence, primary screen (AID 1092); details: small-molecule microarray, hLULL1 lysate binding, 635 nm fluorescence; higher = more signal;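 note: probe is lysate of COS7 cells overexpressing human LULL1; score merges per-feature 667 nm fluorescence with signal-to-noise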
Chain of Torsin-1A-interacting protein 2 (Homo sapiens) (Q8NFQ8 whole entry, looked up): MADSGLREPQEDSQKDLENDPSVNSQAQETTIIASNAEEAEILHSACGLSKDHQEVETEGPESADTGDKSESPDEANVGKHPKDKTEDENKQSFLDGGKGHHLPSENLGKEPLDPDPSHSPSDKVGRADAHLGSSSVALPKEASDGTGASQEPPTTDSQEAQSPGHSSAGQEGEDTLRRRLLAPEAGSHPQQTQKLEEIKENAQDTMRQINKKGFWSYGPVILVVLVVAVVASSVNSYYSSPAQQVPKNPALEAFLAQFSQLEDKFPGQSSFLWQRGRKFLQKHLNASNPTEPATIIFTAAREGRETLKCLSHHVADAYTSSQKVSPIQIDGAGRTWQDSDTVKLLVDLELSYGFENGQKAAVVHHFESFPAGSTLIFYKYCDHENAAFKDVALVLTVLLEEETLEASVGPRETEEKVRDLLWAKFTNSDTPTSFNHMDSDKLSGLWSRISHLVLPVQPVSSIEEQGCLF

[6] = optical density change of DRC41 E. coli – strain DRC41, OD650, 24 h, E. coli filamentation project, primary screen (AID 1093);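 note: MC1000 strain lacking acrAB efflux and sulA so SOS filamentation is blocked; test concentration not given here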; details: E. coli DRC41 growth, higher = more signal, called active from +8 up or from −8 down
[7] = probe aLefty2 binding to arrayed compounds – biochemical, biotinylated probe, 635/667 nm fluorescence, primary screen (AID 1094); details: small-molecule microarray, higher = more signal;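 note: score merges spot fluorescence near 667 nm with spot signal-to-noise ratio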
[8] = system: Noggin (protein binding on small-molecule microarray); assay: small molecules binding Noggin protein – biochemical, 635/667 nm fluorescence, primary screen (AID 1095); details: 635 nm fluorescence, higher = more signal;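 note: score merges 667 nm feature fluorescence with signal to noise over triplicate slides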
[9] = target: Neurogenic locus notch homolog protein 3 (Homo sapiens) (UniProt Q9UM47); assay: small molecules binding NOTCH3 protein – biochemical, 635/667 nm fluorescence, primary screen (AID 1096); details: small-molecule microarray, 635 nm fluorescence, higher = more signal
Chain of Neurogenic locus notch homolog protein 3 (Homo sapiens) (Q9UM47 whole entry, looked up): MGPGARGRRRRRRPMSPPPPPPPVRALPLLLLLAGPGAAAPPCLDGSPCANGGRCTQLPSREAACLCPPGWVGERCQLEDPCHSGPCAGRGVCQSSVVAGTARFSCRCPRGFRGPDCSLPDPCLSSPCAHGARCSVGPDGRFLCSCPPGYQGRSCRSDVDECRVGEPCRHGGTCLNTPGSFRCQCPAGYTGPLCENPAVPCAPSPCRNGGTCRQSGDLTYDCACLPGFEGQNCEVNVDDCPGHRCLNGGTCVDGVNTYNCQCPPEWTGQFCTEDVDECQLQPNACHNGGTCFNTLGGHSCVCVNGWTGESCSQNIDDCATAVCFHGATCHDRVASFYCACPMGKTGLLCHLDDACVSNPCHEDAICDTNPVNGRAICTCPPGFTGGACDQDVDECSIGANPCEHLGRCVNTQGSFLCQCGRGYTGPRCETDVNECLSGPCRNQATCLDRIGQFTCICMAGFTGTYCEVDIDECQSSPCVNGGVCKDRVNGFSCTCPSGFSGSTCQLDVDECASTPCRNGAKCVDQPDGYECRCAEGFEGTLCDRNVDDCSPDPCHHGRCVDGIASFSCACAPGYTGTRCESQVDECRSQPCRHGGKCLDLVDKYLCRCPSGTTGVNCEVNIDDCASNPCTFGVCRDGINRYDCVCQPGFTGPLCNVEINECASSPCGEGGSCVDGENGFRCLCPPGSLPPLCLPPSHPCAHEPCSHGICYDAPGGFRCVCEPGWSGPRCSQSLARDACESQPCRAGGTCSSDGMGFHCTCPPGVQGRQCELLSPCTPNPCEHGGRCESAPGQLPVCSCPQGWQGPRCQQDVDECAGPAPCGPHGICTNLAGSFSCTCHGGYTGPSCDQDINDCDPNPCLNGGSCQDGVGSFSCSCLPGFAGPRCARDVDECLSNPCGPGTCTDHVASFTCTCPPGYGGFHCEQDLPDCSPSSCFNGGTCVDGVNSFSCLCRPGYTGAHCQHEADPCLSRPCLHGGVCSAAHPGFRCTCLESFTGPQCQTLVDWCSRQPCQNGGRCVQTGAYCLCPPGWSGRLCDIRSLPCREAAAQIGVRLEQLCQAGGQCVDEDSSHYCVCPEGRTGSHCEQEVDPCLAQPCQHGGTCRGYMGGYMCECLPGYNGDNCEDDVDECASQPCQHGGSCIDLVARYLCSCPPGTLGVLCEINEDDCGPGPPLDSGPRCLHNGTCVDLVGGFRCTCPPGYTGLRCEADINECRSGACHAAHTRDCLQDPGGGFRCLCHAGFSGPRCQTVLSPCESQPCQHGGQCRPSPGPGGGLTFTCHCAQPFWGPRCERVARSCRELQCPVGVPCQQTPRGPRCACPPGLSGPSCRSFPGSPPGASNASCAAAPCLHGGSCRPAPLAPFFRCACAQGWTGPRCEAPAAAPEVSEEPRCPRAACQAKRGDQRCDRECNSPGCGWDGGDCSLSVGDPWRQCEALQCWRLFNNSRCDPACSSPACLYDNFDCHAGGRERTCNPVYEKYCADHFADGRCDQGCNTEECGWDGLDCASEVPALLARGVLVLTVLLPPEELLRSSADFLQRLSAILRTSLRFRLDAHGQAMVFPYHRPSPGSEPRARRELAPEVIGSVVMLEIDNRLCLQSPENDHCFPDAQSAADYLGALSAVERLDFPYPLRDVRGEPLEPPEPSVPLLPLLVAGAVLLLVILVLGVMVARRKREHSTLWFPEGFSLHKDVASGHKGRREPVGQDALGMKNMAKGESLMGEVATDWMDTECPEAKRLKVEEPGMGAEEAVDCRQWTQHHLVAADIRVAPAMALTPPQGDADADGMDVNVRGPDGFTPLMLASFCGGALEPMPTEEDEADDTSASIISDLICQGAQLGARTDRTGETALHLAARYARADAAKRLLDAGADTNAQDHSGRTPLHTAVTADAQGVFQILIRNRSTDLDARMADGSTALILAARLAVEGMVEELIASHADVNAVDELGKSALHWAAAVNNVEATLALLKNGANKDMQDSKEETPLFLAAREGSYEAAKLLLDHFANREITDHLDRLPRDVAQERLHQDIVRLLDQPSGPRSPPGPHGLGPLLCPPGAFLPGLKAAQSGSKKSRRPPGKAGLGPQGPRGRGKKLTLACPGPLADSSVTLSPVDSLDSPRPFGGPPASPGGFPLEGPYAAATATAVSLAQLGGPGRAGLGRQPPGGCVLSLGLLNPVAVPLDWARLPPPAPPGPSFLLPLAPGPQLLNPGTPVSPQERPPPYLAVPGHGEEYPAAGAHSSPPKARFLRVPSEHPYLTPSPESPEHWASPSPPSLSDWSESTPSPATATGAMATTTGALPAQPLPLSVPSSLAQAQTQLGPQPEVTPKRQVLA

[10] = probe aEGFR binding to arrayed compounds – biochemical, biotinylated probe, 635/667 nm fluorescence, primary screen (AID 1097); details: small-molecule microarray, higher = more signal;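 note: probe is a biotinylated anti-EGFR antibody binding compounds printed on slides; score combines fluorescence near 667 nm and signal to noise of each spot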

Row | Structure (SMILES) | composite z-score [1] | z-score [2] | z-score [3] | z-score [4] | composite z-score [5] | z-score [6] | composite z-score [7] | composite z-score [8] | composite z-score [9] | composite z-score [10]
1 | CCCCC(CC)C(O)C1C=CC2C(=O)N(c3ccccc3)C(=O)C2N1Nc1ccccc1F (stereo not given) | 1.53 | -0.802 (inactive) | 1.53 (inactive) | 0.314 (inactive) | 2.64 | 0.379 (inactive) | 0.222 | 0.0782 | 0.822 | -0.162
2 | CCCCN1CC=CC23O[C@@H]4/C=C\CCCOC(=O)C4[C@H]2C(=O)N(CCO)[C@@H]3C1=O (stereo not given in full) | -0.328 | 0.812 (inactive) | -0.0784 (inactive) | -0.0859 (inactive) | 3.01 | 2.12 (inactive) | -0.212 | -1.03 | -0.968 | -0.385
3 | O=C1C2C=CC(C(O)c3ccco3)N(Nc3ccccc3F)C2C(=O)N1c1ccccc1 (stereo not given) | -0.281 | 0.252 (inactive) | 0.512 (inactive) | -0.119 (inactive) | 2.46 | -1.47 (inactive) | 0.0686 | -0.221 | 0.569 | -0.0435
4 | Oc1ccc2cc[n+](Cc3cc4c(cc3Br)OCO4)cc2c1 | 0.621 | 1.07 (inactive) | -1.41 (inactive) | 0.645 (inactive) | -0.252 | -0.603 (inactive) | 0.0894 | -0.883 | -1.11 | -0.211
5 | C#CCN([C@@H](Cc1ccccc1)C(=O)OC)[C@@H](/C=C/C1CC1)[C@H](O)Cc1ccccc1 | -0.59 | -0.464 (inactive) | -1.22 (inactive) | -0.0898 (inactive) | 0.209 | -0.807 (inactive) | -0.0051 | 0.0503 | -0.525 | -0.307
6 | COCCOC(=O)N1C(=O)[C@@]2(c3cc(C#CCCO)ccc31)[C@H](c1ccc(OCCO)cc1)N1[C@H](c3ccccc3)[C@H](c3ccccc3)OC(=O)[C@H]1[C@@H]2C(=O)Nc1nc2ccccc2s1 | 1.42 | 1.61 (inactive) | 1.26 (inactive) | 2.48 (inactive) | 1.26 | 0.235 (inactive) | 0.151 | 1.13 | 1.08 | 0.197
7 | CCOC(=O)C[C@H]1[C@H](OC(=O)c2ccc(-c3ccccc3)cc2)[C@@H](NC(=O)CC(C)C)c2cc(OCCCO)ccc2N1C(=O)c1ccc2ccccc2n1 | -0.069 | -1.13 (inactive) | -0.832 (inactive) | -0.656 (inactive) | 1.15 | -0.0583 (inactive) | -0.145 | 0.481 | 0.753 | -0.0828
8 | COc1ccc([Si](C)(C)[C@@H]2[C@@H](CC(=O)N3CCC[C@H]3CO)O[C@]3(C(=O)N(Cc4cccc(N5C(=O)COc6ccccc65)c4)c4ccccc43)[C@H]2C)cc1 | 1.57 | -2.24 (inactive) | -0.185 (inactive) | -0.278 (inactive) | 1.77 | 0.222 (inactive) | -0.0198 | 0.942 | 0.757 | -0.165
9 | CC1CC/C=C\[C@H]2OC34C=CCN(c5ccc6ccccc6c5)C(=O)[C@H]3N(CCCO)C(=O)[C@@H]4C2C(=O)O1 (stereo not given in full) | -0.131 | 0.116 (inactive) | 0.398 (inactive) | 0.799 (inactive) | -0.546 | -0.696 (inactive) | -0.136 | -1.32 | -0.562 | -0.193
10 | CC(C)N1C(=O)c2ccccc2[C@@H](C(=O)NCCN2CCOCC2)[C@@H]1c1ccc(CO)cc1 | -1.01 | 0.696 (inactive) | 0.098 (inactive) | 0.673 (inactive) | 0.518 | -0.589 (inactive) | -0.0613 | -0.465 | -0.616 | -0.212
11 | COc1ccc([Si](C)(C)[C@@H]2[C@@H](CC(=O)N3Cc4ccccc4C[C@H]3CO)O[C@]3(C(=O)N(Cc4ccc(N5C(=O)c6cccc7cccc5c67)cc4)c4ccccc43)[C@H]2C)cc1 | 1.55 | -0.297 (inactive) | 0.389 (inactive) | 1.39 (inactive) | 1.74 | -0.465 (inactive) | 0.104 | 1.14 | 1.04 | 0.0717
12 | COC(=O)[C@@]1(Cc2ccc(F)cc2)[C@H]2c3cc(C(=O)N(C)C)n(Cc4ccc(OC(F)(F)F)cc4)c3C[C@H]2CN1C(=O)c1ccccc1 | -1.21 | 0.784 (inactive) | 1.13 (inactive) | 1 (inactive) | 0.841 | -0.623 (inactive) | -0.0623 | 0.149 | -0.0482 | 0.114
13 | COc1ccc(CCNC(=O)[C@@H]2c3ccccc3C(=O)N(C3CCCCC3)[C@H]2c2ccc(CO)cc2)cc1 | 0.399 | -0.395 (inactive) | -0.838 (inactive) | 0.584 (inactive) | 3.07 | -1.14 (inactive) | -0.0671 | -0.282 | 0.366 | -0.0972
14 | COc1cccc(C)c1NC(=O)O[C@H]1[C@H](OC(=O)Nc2ccc3c(c2)OCO3)[C@@H](OC(=O)Nc2ccc3c(c2)OCO3)[C@@H](OC)O[C@@H]1CO | 1.54 | 1.94 (inactive) | 2.2 (inactive) | 8.01 (active) | 3.58 | 1.23 (inactive) | 0.218 | 1.4 | 1.04 | -0.0031
15 | CN(C)C(=O)[C@@]1(Cc2ccccc2CN=[N+]=[N-])N=C(c2ccc(OCCCO)cc2)O[C@H]1c1ccccc1N=[N+]=[N-] | 1.43 | -0.415 (inactive) | 0.417 (inactive) | 5.36 (inactive) | 3.37 | 0.151 (inactive) | 0.445 | 0.452 | 1.14 | 0.242
16 | [N-]=[N+]=NCc1ccccc1[C@H]1OC(c2ccc(OCCCO)cc2)=N[C@@]1(Cc1ccccc1N=[N+]=[N-])C(=O)NCC(O)CO (stereo not given in full) | 1.54 | -0.527 (inactive) | -0.451 (inactive) | 0.134 (inactive) | 3.52 | -0.221 (inactive) | 0.0511 | 0.0758 | 1.09 | 0.0201
17 | COC(=O)C1=CC(CCCO)=CC(c2cccs2)N(Cc2cccc(OC(F)(F)F)c2)C=C1C(=O)OC (stereo not given) | 1.57 | -1.07 (inactive) | -1.2 (inactive) | -1.45 (inactive) | 3.28 | 0.313 (inactive) | 0.0922 | 0.143 | 1.04 | 0.679
18 | O=C(C1N=C(c2ccc(OCCCO)cc2)N(c2ccccc2)O1)N1CCCCC1 (stereo not given) | 1.54 | -0.537 (inactive) | -0.734 (inactive) | 0.0484 (inactive) | 2.95 | 0.828 (inactive) | 0.226 | 0.684 | 0.288 | 0.0542
19 | C=C[C@@H](OC)[C@H](OC(=O)Nc1ccc(OC)cc1)c1ccc(O)c(F)c1 | 0.882 | -1.48 (inactive) | -4.59 (inactive) | 0.144 (inactive) | 1.16 | 1.19 (inactive) | -0.183 | 0.638 | 0.0981 | -0.199
20 | COCCCNC(=O)[C@@]1(Sc2ccc(C)cc2)CC(=O)N(C2Cc3ccccc3C2)[C@@H]1c1ccc(CO)cc1 | 0.585 | 0.0853 (inactive) | -1 (inactive) | -0.798 (inactive) | 3.11 | -1.27 (inactive) | -0.236 | -1.72 | -0.314 | -0.254
21 | O=C(Cc1ccccc1)[C@H]1C2C=CCCC(c3ccccc3)=C2CN1Cc1ccccc1 (stereo not given in full) | 0.044 | -0.213 (inactive) | -1.29 (inactive) | -0.481 (inactive) | -0.862 | 2.42 (inactive) | -0.207 | -0.0884 | -0.433 | -0.0828
22 | C=CCC(OC(C)=O)[C@@H]1[C@@H](N(Cc2cccc3ccccc23)C(=O)Cc2ccc(F)cc2)c2cc(OCCCO)ccc2N1C(=O)c1ccc2ccccc2c1 (stereo not given in full) | -0.209 | -0.19 (inactive) | 1.43 (inactive) | -0.235 (inactive) | 0.226 | 0.693 (inactive) | 0.0261 | 0.154 | 0.268 | -0.0967
23 | C=CCC(OC(C)=O)[C@@H]1[C@@H](N(Cc2cc3ccccc3o2)C(=O)Cc2ccc(F)cc2)c2cc(OCCCO)ccc2N1C(=O)Cc1ccc2ccccc2c1 (stereo not given in full) | -0.241 | -0.689 (inactive) | -0.761 (inactive) | -0.36 (inactive) | 0.426 | -1.16 (inactive) | -0.0736 | 0.129 | -0.413 | -0.185
24 | O=C(NCCN1CCOCC1)[C@@H]1c2ccccc2C(=O)N(C2Cc3ccccc3C2)[C@H]1c1ccc(CO)cc1 | 0.925 | -2.95 (inactive) | -0.534 (inactive) | -0.979 (inactive) | 3.2 | 1.78 (inactive) | -0.0145 | -0.398 | 0.123 | -0.214
25 | NC(=O)NCC#Cc1ccc2c(c1)[C@]1(C(=O)N2)[C@H](c2ccccc2OCCO)N2[C@H](c3ccccc3)[C@H](c3ccccc3)OC(=O)[C@H]2[C@@H]1C(=O)O | 0.507 | 0.798 (inactive) | -0.602 (inactive) | -0.675 (inactive) | 1.31 | 1.4 (inactive) | -0.0201 | 0.192 | -0.199 | -0.185
26 | CCCCC(CC)C(O)C1C=CC2C(=O)N(c3ccccc3)C(=O)C2N1Nc1ccc(C#N)cc1 (stereo not given) | 1.54 | 0.491 (inactive) | 0.221 (inactive) | 1.85 (inactive) | 3.14 | 0.0307 (inactive) | 0.555 | 0.208 | 1.04 | 0.338
27 | CS(=O)(=O)CCOC(=O)C1=CC(CCCO)=CC(c2ccc(CN3CCCC3)cc2)N(Cc2sc3ccccc3c2Cl)C=C1C(=O)OCCS(C)(=O)=O (stereo not given) | 1.54 | -0.381 (inactive) | -5.83 (inactive) | -1.41 (inactive) | 2.06 | -0.853 (inactive) | 0.27 | 0.563 | 1.04 | 0.447
28 | O=C1N(CCS(=O)(=O)c2ccccc2)c2ccccc2[C@H]2OC(c3ccc(OCCCO)cc3)=N[C@@]12Cc1ccccc1 | 1.55 | 0.28 (inactive) | -0.0472 (inactive) | 5.03 (inactive) | 2.36 | 0.611 (inactive) | 0.507 | 1.56 | 1.1 | 0.263
29 | COc1ccc(C#Cc2ccc3c(c2)[C@]2(C(=O)N3)[C@H](c3ccc(OCCO)cc3)N3[C@H](c4ccccc4)[C@H](c4ccccc4)OC(=O)[C@H]3[C@@H]2C(=O)NC[C@H](O)c2ccccc2)cc1 | 1.57 | 4.38 (inactive) | 2.39 (inactive) | 4.82 (inactive) | 3.08 | 1.16 (inactive) | -0.0977 | 0.447 | 1.08 | -0.0152
